In PubChem BioAssay AID1347434 (National Center for Advancing Translational Sciences (NCATS), 2020):
“And” between values parts separate entries of the source, which are not always exact repeats. Equal entries are not always repeated. The campaign covered roughly 1,200 compounds. About 30 (2%) were called active. About 23% were inconclusive and are not listed. Calls follow the shape of the dose curve; as a rule, active = well fitted inhibition curve with a large enough effect; inconclusive = small, poorly fitted or top-dose-only effect; inactive = flat fitted curve, though single readings scatter. What follows is part of a selection rich in actives, with near analogues and random picks from the rest.

target: Single-stranded DNA cytosine deaminase (Homo sapiens) (UniProt Q9GZX7); test: Confirmatory qHTS assay for inhibitors of Activation Induced Cytidine Deaminase (AID): AID signals; conditions: recombinant AID, FRET deamination/UDG coupled fluorescence, 4 h; series mostly up to 115 µM; activity, negative = inhibition: at the top concentration
Text: Assay Provider (PI) Patricia Gearhart Ph.D. National Institute on Aging National Institute of Health (NIH), Bethesda, MD Assay Provider (PI) Rahul Kohli Ph.D. Perelman School of Medicine University of Pennsylvania, Philadelphia, PA Activation-Induced Deaminase (AID) is a cytosine deaminase which converts cytosine into uracil within stretches of ssDNA. The presence of uracil in DNA initiates a cascade of mutagenic DNA repair to introduce point mutations and DNA double strand breaks. Specific targeting of AID to the immunoglobulin heavy chain loci (Igh) promotes mutagenesis in the antibody variable region for somatic hypermutation (SHM) or switch regions leading to class switch recombination (CSR). However, AID also plays a role in accumulating unnecessary mutations across the genome. Mis-targeting of AID results in the initiation of tumor development and leads to greater drug resistance among cancer cells when continually expressed. To identify an AID inhibitor, a small molecule library will be screened in collaboration with NCATS core facility at NIH. To confirm biological function, inhibitors will be examined in an in vitro murine B-cell activation assay and subsequent secondary validation screens. Top molecules will be further screened to identify inhibitory efficacy against a wild type primary splenocytes assay. Using these approaches, we hope to identify a small molecule with great efficacy and low toxicity for use as a molecular probe to further characterize AID's intricacies, or even as a therapeutic. A FRET based analysis of cytosine deamination, was developed to identify potential inhibitors of AID catalytic activity. This screen has two signal output, Read 1 evaluates the AID inhibition response. The second readout (Read 2) evaluates UDG response and is uses as a counterscreen to exclude false positive inhibitors. Inhibition in AID and inactivity in the UDG signal is the desired outcome for this assay.
PROTOCOL TABLE SEQUENCE No. (e.g., 1, 2, 3, etc.); […] (e.g., Cells, Incubation, Reagent, etc.); VALUE; DESCRIPTION 1a; Reagent; 3 uL; [4/3x] 1 uM AID/2.67 U/mL UDG 1b; Reagent; 3 uL; 2 U/mL UDG 1c; Reagent; 3 uL; 1 uM AID 2a; Compound; 46 nL; Follow-up plates (0.64 uM - 10 mM) 2b; Control; 46 nL; ATA (16.4 nM - 10 mM) 3; Time; 10 min; incubation at room temperature 4; Reagents; 1 uL; [4x] 250 nM DJC20 / 250 nM DJC23 [Substrate] 5; Time; 4 hr; incubation at room temperature 6; Reagent; 4 uL; [2x] 250 mM NaOH 7; Time; 15 sec; centrifuge at 1000 rpm 8; Time; 30 min; incubation at room temperature 9a; Detection; fluorescence (Read 1: AID); EnVision (PerkinElmer) plate reader, 540 excitation and 590 emission filters 9b; Detection; fluorescence (Read 2: UDG); EnVision (PerkinElmer) plate reader, 560 excitation and 665 emission filters NOTES (numbers refer to sequence above) 1a; Reagents were dispensed in a medium-binding black solid-bottom Greiner plates (789176F) using a BioRptr liquid dispenser. Dispense 3 uL of [4/3x] 1 uM AID (provided by Kohli lab) and [4/3x] 2 U/mL UDG (NEB M0280L) into columns 1, 2, 5 to 48. 1b; Dispense 3 uL of [4/3x] 2 U/mL UDG into column 3. 1c; Dispense 3 uL of [4/3x] 1 uM AID into column 4. 2a; Compound ([…] [uM]: 0.64; 3.2; 16; 80; 400; 2,000; 10,000; 20,000) double pin-transferred (Dip Factor = 2) using the Kalypsys (Wako USA) pintool equipped with a 1536 pinhead for a final concentration range of 7.32 nM - 114 uM. 2b; 10 mM Aurintricarboxylic Acid (Sigma A1895) (ATA, 8-point, n = 2, 1:2.5 dilution in column 2) double pin-transferred (Dip Factor = 2) using the Kalypsys (Wako USA) pintool equipped with a 1536 pinhead for a [final] range of 186 nM - 114 uM. 3; Room temperature incubation. 4; Dispense 1 uL of substrate mixture from the Kohli lab [4x] […] DJC20 and [4x] 250 nM DJC23 into columns 1 to 48 . 5; Room temperature incubation. 6; Dispense 4 uL of […] [2x] 250 mM NaOH into columns 1 to 48. 7; Centrifugation step to remove bubbles. […]
% is scaled to controls: 0 for no effect and ±100 for the full control effect; potency is read from the fitted curve at half-maximal effect.

Chain of Single-stranded DNA cytosine deaminase (Homo sapiens) (Q9GZX7 whole entry, looked up): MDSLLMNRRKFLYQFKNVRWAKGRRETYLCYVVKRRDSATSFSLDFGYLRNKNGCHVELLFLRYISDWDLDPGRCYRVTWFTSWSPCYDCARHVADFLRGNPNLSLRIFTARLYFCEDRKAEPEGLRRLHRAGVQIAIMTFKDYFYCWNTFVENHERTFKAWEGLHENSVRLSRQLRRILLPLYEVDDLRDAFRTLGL

activity, negative = inhibition, inactive:
COc1ccc(S(=O)(=O)N(CC(=O)NC(C)c2ccccc2)c2ccc(C)cc2)cc1OC (stereo not given) 1.71%
COc1ccccc1N1CCN(C(=O)c2cc3ccc4ccc(C)[nH]c4c3n2)CC1 3.08%
C=Cc1ccc(CSc2nc(-c3ccc(OC)cc3)nc3c2Cc2c(CO)cnc(C)c2O3)cc1 -8.87%
CCOC(=O)c1ccc(N2C(=O)c3[nH]nc(-c4ccccc4)c3C2c2ccc(CC)cc2)cc1 (stereo not given) -2.39%
Cc1ccc(C)c(N2CCN(C(=O)c3cc(S(=O)(=O)N4CCC(C)CC4)cn3C)CC2)c1 -14.5%
CCc1ccc(CNC(=O)c2ccc(CSc3nc4ccncc4n3Cc3ccccc3)cc2)cc1 4.54%
COc1ccc(C(=O)NCC(c2cccnc2)N2CCc3ccccc32)cc1 (stereo not given) 1.56%
Cc1ccc(-c2nc(C(=O)N3CCN(c4ccccc4)CC3)c3n2CCCCC3)cc1 -10.4%
CCCN(CCC)C(=O)Cn1c(=O)n(Cc2ccc(C(=O)NCCc3ccc(OC)c(OC)c3)cc2)c(=O)c2ccccc21 -3.63%
CCc1ccc2c(c1)c(=O)c(S(=O)(=O)c1ccc(Cl)cc1)cn2CC -7.45%
Cn1c(=O)c2c(-c3ccc(Br)cc3)n(CCc3ccccc3)cc2n(C)c1=O -16.2%
Cc1nn2c(=O)cc(COC(=O)c3ccc(NC(=O)C4CCCCC4)cc3)nc2s1 -2.33%
COc1ccc2c(c1)Cc1sc(NC(=O)c3cccc(C)c3)nc1-2 -15.7%
O=C(NCc1ccccc1Cl)c1ccc2c(O)c(S(=O)(=O)c3ccccc3)c(=O)[nH]c2c1 -12.7%
COc1ccc(C(=O)c2sc3nc4c(c(C(F)(F)F)c3c2N)CN(C(C)=O)CC4)cc1OC 6.76%
COc1ccc(-n2c(-c3ccc(C)cc3)cc3c2CC(C)(C)CC3=O)c(OC)c1 -15.8%
CC(=O)c1ccc(NC(=O)C2CCN(c3nnc(C)c4c(C)n(-c5ccccc5)nc34)CC2)cc1 -29.1%
CCc1ccc(CN(Cc2ccco2)C(=O)c2ccc(C)cc2)cc1 1.83%
CCc1ccc(NS(=O)(=O)c2ccc3oc(=O)c4ncn(CC)c4c3c2)cc1 -15.8%
COc1ccc(-n2cc(-c3ccccc3)c3c(NC4CCCC4)ncnc32)cc1 -13.8%
O=C(NCCc1ccccc1)c1sc2ncccc2c1-n1cccc1 -19.5%
COc1ccccc1C(=O)Nc1ccc(C(=O)OCc2cc(=O)n3nc(C)sc3n2)cc1 2.56%
COc1ccccc1CNC(=O)c1cnn2c(C)c(Cc3ccc(F)cc3)c(C)nc12 -10.8%
CCC1CCCCN1C(=O)CSc1nc2c([nH]c3ccccc32)c(=O)n1-c1cccc(OC)c1 (stereo not given) -12.2%
Cn1nc(-c2ccc(C(=O)Nc3ccc(F)cc3)cc2)c2ccccc2c1=O -28.5%
CCOC(=O)C1=C(CN(CC)Cc2ccccc2)NC(=O)NC1c1ccc(OC(C)C)cc1 (stereo not given) -13.7%
CCN(CC)CCNC(=O)c1ccc2c(=O)n3nc(Nc4ccccc4)sc3nc2c1 -15.6%
Cc1cccc(N2CCN(C(=O)C3CCN(c4ncnc5c4nc4n5CCCCC4)CC3)CC2)c1C -17.9%
CCc1nc(Nc2ccc(F)c(Cl)c2)c2c3c(sc2n1)CCCC3 2.84%
Cc1nc2nc(SCC(=O)NCc3ccccc3)nn2c(C)c1Cc1ccccc1Cl -23.7%
Cc1ccc(C)c(N2CCN(CCCNc3ncnc4onc(-c5ccc(Cl)cc5)c34)CC2)c1 -2.73%
COc1ccc(CCN2CCC(CNC(=O)c3cnn(-c4ccccc4)c3C3CCN(C(=O)OC(C)(C)C)CC3)CC2)cc1 -15%
CCn1cc2nc(SCC(=O)Nc3ccccc3C(F)(F)F)n(Cc3ccc(C)cc3)c(=O)c2n1 -22.9%
COc1ccc(C(=O)Nc2nc3n(n2)C(c2ccc(Cl)cc2)C=C(c2ccccc2)N3)cc1OC (stereo not given) -25.4%
Cc1ccccc1OCc1nnc(SCc2cc(=O)c3ccc(C)c(C)c3[nH]2)n1C -24.7%
O=C(NCCn1cc(SCc2cccc(F)c2)c2ccccc21)c1cccc(C(F)(F)F)c1 2.49%
CCOC(=O)CSc1nnc2n(-c3ccccc3)c(=O)c3c4c(sc3n12)CC(C(C)(C)C)CC4 (stereo not given) -11.7%
COc1cccc(Nc2cc(-c3ccccc3)nc(C)n2)c1 -3.46%
Cc1cccc(CCNc2ncnc3onc(-c4ccc(Cl)cc4)c23)c1 2.28%
COc1ccccc1C(=O)NCCn1cc(SCc2ccccc2Cl)c2ccccc21 -0.695%
CCOC(=O)c1ccc(NC(=O)CC2Nc3cccc4cccc(c34)NC2=O)cc1 (stereo not given) -7.25%
Cc1ccc(C)c(N2CCN(C(=O)Cn3nc(Cc4cccnc4)c4ccccc4c3=O)CC2)c1 -7.71%
CCc1nc2ccc(C(=O)N3CCN(c4ccc(Cl)cc4)CC3)cc2nc1CC -22.4%
Cc1cc(-c2ccc(C)c(S(=O)(=O)N3CCCC(C)C3)c2)on1 (stereo not given) -12.9%
COc1ccc(C)cc1NC(=O)c1c(C)oc2ncn(CC(C)C)c(=O)c12 -3.76%
CCOc1ccc(-c2noc(CSc3nnc(Cc4ccccc4)n3-c3ccc(F)cc3)n2)cc1 -19.5%
CCc1ccc(OCC(=O)N(Cc2ccc(Cl)cc2)C2CCS(=O)(=O)C2)cc1 (stereo not given) -5.69%
Cc1nc2c(-c3ccccc3)c(C)nn2c(C)c1CCC(=O)N1CCN(c2ccccc2)CC1 -7.22%
Cc1c(C)n(C)c2ccc(C(=O)N3CCN(c4ccccc4)CC3)cc12 0.494%
CCc1ccc(CNC(=O)c2cnc3sc(N(CC)CC)nn3c2=O)cc1 -15.7%
Cc1cc2c(cc3c(SCc4ccc(Cl)cc4)nnc(C)n32)o1 -7.73%
CCc1cccc(-n2c(C)nc3c(cnn3-c3ccc(C)c(C)c3)c2=O)c1 -7.64%
Cc1ccc(C)c(N(C)C(=O)C2CCN(c3ncnc4c3nc3n4CCCCC3)CC2)c1 -0.379%
O=C(NCCn1cc(SCc2ccc(C(F)(F)F)cc2)c2ccccc21)c1cccs1 7.38%
Cc1cccc(C(=O)Nc2sc3c(c2C(=O)O)CCCC3)c1 -16.9%
Cc1ccc(-c2ccc(=O)n(CC(=O)Nc3ccc(C)cc3Cl)n2)cc1 -24.2%
CCOC(=O)C1=C(CN(CC)Cc2ccccc2)NC(=O)NC1c1ccc(Cl)cc1 (stereo not given) -14%
Cc1ccc(S(=O)(=O)N2CCCC2C(=O)Nc2ccc(Br)cc2)cc1 (stereo not given) -1.15%
CN(c1ncnc2onc(-c3cccc(Cl)c3)c12)C1CCCCC1 -20.3%
CC1CCCCN1C(=O)CSc1nc2ccccc2nc1Cc1ccccc1 (stereo not given) -15.5%
O=C(c1ccc(F)cc1)c1cn(Cc2ccccc2)c2cc3c(cc2c1=O)OCO3 -10.5%
CCc1ccc(NC(=O)c2ccc3c(O)c(S(=O)(=O)c4ccccc4)c(=O)[nH]c3c2)cc1 -17.9%
Cc1ccc2c(c1)c(=O)c(C(=O)c1ccccc1)cn2Cc1ccccc1F -20.4%
CCc1ccc(CNC(=O)C(CC)n2nc(C)c3c(C)n(-c4ccccc4)nc3c2=O)cc1 (stereo not given) -18.2%
CC(C)(C)c1ccc(C(=O)N2CCCC(c3nc4c(nnn4Cc4cccc(F)c4)c(=O)[nH]3)C2)cc1 (stereo not given) -4.66%
O=c1cc2nc(-c3cccs3)nc(SCCOc3ccc(Cl)cc3)n2[nH]1 -10.7%
Cc1cc(Nc2cccc(F)c2)n2nc(-c3ccco3)nc2n1 7.61%
COc1ccc2c(C)cc(SCC(=O)Nc3nsc(-c4ccc(C(C)(C)C)cc4)n3)nc2c1 -8.76%
COc1ccc(OC)c(Nc2sc(C(=O)c3ccccc3)c(N)c2S(=O)(=O)c2ccccc2)c1 -2.04%
CCc1nn(CCCC(=O)N2CCN(c3cc(Cl)ccc3C)CC2)c(=O)c2cc3occc3n12 -25%
Cc1ccc(CN(Cc2ccco2)C(=O)c2ccccc2Br)o1 -10.6%
CCc1nnc2c(N3CCN(c4cccc(C)c4)C(C)C3)nc3ccccc3n12 (stereo not given) -18.2%
CC(C)(C)OC(=O)N1CCC(c2c(C(=O)NCCN3CCC(Cc4ccccc4)CC3)cnn2-c2ccccc2)CC1 -19.5%
COc1cc(Cl)c(C)cc1NC(=O)CSc1ncc(S(=O)(=O)c2ccc(C(C)(C)C)cc2)c(=O)[nH]1 -18.9%
CCN(CC)CCNC(=O)c1ccc2c(=O)n3nc(Nc4ccccc4OC)sc3nc2c1 -25.4%
CCOC(=O)C1=C(CN2CCN(c3cc(C)ccc3C)CC2)NC(=O)NC1c1ccccc1 (stereo not given) -4.99%
CC(C)c1ccc(S(=O)(=O)c2cnc(SCC(=O)Nc3cccc(C(F)(F)F)c3)nc2N)cc1 -5.26%
COC(=O)c1ccc(OCC2c3cc(OC)c(OC)cc3CCN2C(=O)c2cccc(C)c2)cc1 (stereo not given) -7.23%
Cc1ccc(C)c(N2CCN(CCCNC(=O)c3cnn(-c4ccc(F)cc4)c3C3CCN(C(=O)OC(C)(C)C)CC3)CC2)c1 -1.81%
Cc1ccc(C)c(Cn2nc(-c3cc(C)ccc3C)ccc2=O)c1 -23.4%

Potency, active:
CC(C)(Sc1ccc(CCN(CCCCC2CCCCC2)C(=O)NC2CCCCC2)cc1)C(=O)O 31.6 µM and 112 µM
CCN(CC)CCNC(=O)c1ccc2c(=O)n3nc(Nc4cccc(Cl)c4C)sc3nc2c1 50.1 µM
O=C(CSc1nc(-c2ccc(F)cc2)nc2c1Cc1ccccc1O2)Nc1cccc(C(=O)O)c1 31.6 µM
CCCCC1CCC(CCCC(C)CCC(=O)O)CC1 (stereo not given) 35.5 µM
CC(C)(C)c1ccc(S(=O)(=O)c2cnc(SCC(=O)Nc3ccc(F)c(Cl)c3)[nH]c2=O)cc1 35.5 µM
OCC1O[C@H]([S-])[C@H](O)[C@@H](O)[C@@H]1O.[Au+] (stereo not given in full) 12.6 µM
CC(=O)Nc1ccc(S(=O)(=O)Nc2nc3n(n2)C(c2ccccc2)C=C(c2ccc(Cl)cc2)N3)cc1 (stereo not given) 39.8 µM
Cc1cc2c(C(C)C)c(O)c(O)c(C=O)c2c(O)c1-c1c(C)cc2c(C(C)C)c(O)c(O)c(C=O)c2c1O 31.6 µM
Cc1ccc(-c2nc(NC(=O)CSc3cc(C)c4ccccc4n3)ns2)cc1 28.2 µM
CCCCCCCCc1ccc(-c2ccc(C(=O)O)cc2)cc1 35.5 µM
